Columns and labels:
Experiment in all cases: protein domain microarray probed with biotinylated miRNA; Domain array: 20 mM Tris-HCl pH 7.4, 200 mM KCl, 0.2 mM EDTA, 0.05% NP40, 2 ug/ul heparin, overnight 4 C. ORF array: PBS pH 7.0 with RNase inhibitor, 100 ng RNA; high values mean tight binding
Conditions in all cases: ssRNA
ADARB2(2) = biological target: T1, ADARB2(2) (Homo sapiens, UniProt Q9NS39)
T1 sequence: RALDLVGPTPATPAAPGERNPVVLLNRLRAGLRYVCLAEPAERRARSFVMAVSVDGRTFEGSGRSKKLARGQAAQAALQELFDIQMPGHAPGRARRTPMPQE

FBP3(1-4) = FBP3(1-4) (Homo sapiens, UniProt Q96I24)
Chain of FBP3(1-4) (Q96I24 57-441): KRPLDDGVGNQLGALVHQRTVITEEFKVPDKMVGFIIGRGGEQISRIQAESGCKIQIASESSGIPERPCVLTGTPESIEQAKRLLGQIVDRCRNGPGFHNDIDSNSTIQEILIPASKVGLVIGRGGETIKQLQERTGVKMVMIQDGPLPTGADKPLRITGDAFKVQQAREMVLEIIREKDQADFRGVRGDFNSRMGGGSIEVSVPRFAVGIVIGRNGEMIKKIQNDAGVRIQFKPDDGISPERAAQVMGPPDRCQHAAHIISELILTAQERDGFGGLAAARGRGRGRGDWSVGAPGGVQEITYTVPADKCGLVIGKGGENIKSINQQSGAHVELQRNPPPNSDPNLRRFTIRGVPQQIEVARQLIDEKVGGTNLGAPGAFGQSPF

IGF2BP3(3-4) = IGF2BP3(3-4) (Homo sapiens, UniProt O00425)
Chain of IGF2BP3(3-4) (O00425 387-579): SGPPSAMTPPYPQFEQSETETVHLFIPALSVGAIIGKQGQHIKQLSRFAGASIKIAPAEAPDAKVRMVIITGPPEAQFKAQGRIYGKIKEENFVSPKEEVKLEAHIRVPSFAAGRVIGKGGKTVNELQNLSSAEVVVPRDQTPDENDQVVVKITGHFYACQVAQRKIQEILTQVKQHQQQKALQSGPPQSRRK

DGCR8 = biological target: T2, DGCR8 (Homo sapiens, UniProt Q8WYQ5)
T2 sequence: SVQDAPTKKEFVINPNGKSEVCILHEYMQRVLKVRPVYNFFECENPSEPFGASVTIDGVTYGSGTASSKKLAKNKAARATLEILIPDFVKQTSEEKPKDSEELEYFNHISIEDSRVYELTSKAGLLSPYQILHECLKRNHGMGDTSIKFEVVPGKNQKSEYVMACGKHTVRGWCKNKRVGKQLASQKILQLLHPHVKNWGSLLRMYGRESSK

QKI = biological target: T3, QKI (Homo sapiens, UniProt Q96PU8)
T3 sequence: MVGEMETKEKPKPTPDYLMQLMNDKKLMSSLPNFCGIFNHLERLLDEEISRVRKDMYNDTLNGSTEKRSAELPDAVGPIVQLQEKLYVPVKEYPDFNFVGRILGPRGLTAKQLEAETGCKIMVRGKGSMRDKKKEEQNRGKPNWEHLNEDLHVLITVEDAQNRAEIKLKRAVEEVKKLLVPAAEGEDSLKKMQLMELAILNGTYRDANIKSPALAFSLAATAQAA

CAGUGCAAUGAUGAAAGGGCAU
binding signal (ADARB2(2)): 32.5 ± 3.78 fluorescence intensity | binding signal (FBP3(1-4)): 52.55 ± 0.495 fluorescence intensity | binding signal (IGF2BP3(3-4)): 53.6 ± 2.39 fluorescence intensity | binding signal (DGCR8): 102 ± 2.74 fluorescence intensity | binding signal (QKI): 37.7 ± 8.53 fluorescence intensity

UGAGGUAGUAGGUUGUGUGGUU
binding signal (ADARB2(2)): 85.94 ± 0.24 fluorescence intensity | binding signal (FBP3(1-4)): 107 ± 3.19 fluorescence intensity | binding signal (IGF2BP3(3-4)): 169 ± 5.85 fluorescence intensity | binding signal (DGCR8): 212.8 ± 0.537 fluorescence intensity | binding signal (QKI): 66.4 ± 1.27 fluorescence intensity

UGAGGUAGUAGGUUGUAUAGUU
binding signal (FBP3(1-4)): 38 ± 4.14 fluorescence intensity | binding signal (IGF2BP3(3-4)): 29.1 ± 0.552 fluorescence intensity | binding signal (DGCR8): 38.6 ± 3.32 fluorescence intensity | binding signal (QKI): 20.4 ± 2.35 fluorescence intensity

UGAGGUAGUAGGUUGUAUGGUU
binding signal (ADARB2(2)): 59.45 ± 0.594 fluorescence intensity | binding signal (FBP3(1-4)): 77.1 ± 5.85 fluorescence intensity | binding signal (IGF2BP3(3-4)): 96.125 ± 0.0778 fluorescence intensity | binding signal (DGCR8): 110 ± 8.32 fluorescence intensity | binding signal (QKI): 33.2 ± 5.98 fluorescence intensity

AGAGGUAGUAGGUUGCAUAGUU
binding signal (ADARB2(2)): 23.8 ± 11.5 fluorescence intensity | binding signal (FBP3(1-4)): 63.6 ± 6.09 fluorescence intensity | binding signal (IGF2BP3(3-4)): 64.5 ± 3.37 fluorescence intensity | binding signal (DGCR8): 130 ± 1.15 fluorescence intensity | binding signal (QKI): 33.1 ± 1.25 fluorescence intensity

Reference: paper PMC11574364
